Shown are actives, neighbours in structure and some others; about 6.7% of the full set was active somewhere.
Pf Dd2 growth = inhibitors of Plasmodium falciparum Dd2 growth; P. falciparum Dd2 growth, SYBR Green, 72 h; stronger effect = lower value; activity change, % at 10 µM; actives 2.3% (n = 94,000); AID 1159554; in the data active means activity change below about -80%; inconclusive means no clear call, values can overlap the other calls
C diff HTS = C. difficile growth inhibition | Clostridium difficile clinical isolate growth, OD600, 24 h; stronger effect = lower value | actives 0.25% (n = 86,000) | growth activity, negative = inhibition, % at 16 µg/mL (by protocol);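 active means mean growth activity at or below -80% and every replicate also at or below -80%; inconclusive means mean at or below -80% but some replicate above -80%; inactive means mean growth activity above -80%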;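 further: 0% = DMSO wells and -100% = levofloxacin 16 µg/mL wells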
T cruzi growth-1 = blocks T. cruzi growth in NIH3T3 culture; AID 624255; actives 5.9% (n = 77,000); T. cruzi beta-gal in NIH3T3, GalScreen luminescence, 90 h; inhibition, % at 8.34 µM;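 active means mean inhibition above about 93%, with at least 55% of replicates each passing it, limit read from the data, passing the limit was not always enough; inconclusive means only one of those two conditions holds; inactive means neither condition holds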
T cruzi growth-2 = inhibitors of T. cruzi proliferation. shares compounds with T cruzi growth-1. AID 651739. inhibition, % at 8.35 µM. actives 72% (n = 5,600). T. cruzi beta-gal in NIH3T3, GalScreen luminescence, 90 h;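 active means mean replicate inhibition above about 95% and at least 55% of replicates individually reaching it, limit read from the data; inconclusive means only one of the two criteria is met; inactive means neither criterion is met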
T cruzi growth-3 = blocks T. cruzi growth in NIH3T3 host cells. shares compounds with T cruzi growth-1. T. cruzi beta-gal in NIH3T3, GalScreen luminescence, 90 h. inhibition, % at 2.09 µM. actives 21% (n = 5,600). AID 651740;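 active means mean inhibition above about 95%, with at least 55% of replicates also reaching it, limit read from the data; inconclusive means meets just one of the two conditions; inactive means meets neither condition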;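 further: plate controls were neutral control median for no effect and positive control median for full effect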
NIH3T3 tox = kills mouse NIH/3T3 fibroblasts; shares compounds with T cruzi growth-1; NIH/3T3 viability, CellTiter-Glo ATP luminescence, 90 h; cytotoxicity (signal decrease), % at 8.35 µM; actives 14% (n = 5,600); AID 651742;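 active means mean signal decrease across replicates above about 35% based on untreated-well scatter, with enough replicates individually passing, limit read from the data; inconclusive means no rule stated though some were filed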;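 further: 0% = median of neutral control wells and 100% = median of positive control wells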
3T3 cytotox 2 = NIH/3T3 (mouse) viability loss; AID 651744; shares compounds with T cruzi growth-1; NIH/3T3 viability, CellTiter-Glo ATP luminescence, 90 h; inhibition, % at 24.9 µM; actives 56% (n = 5,600);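 active means mean loss of cell viability signal at or above a set limit, and enough replicates individually reaching it; inconclusive means meets only the mean limit or only the replicate share; inactive means meets neither condition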;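 further: 0% = median of neutral control wells and 100% = median of positive control wells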
An asterisk follows results filed as active; ? = inconclusive; · = not tested or not shown.

SMILES | Pf Dd2 growth | C diff HTS | T cruzi growth-1 | T cruzi growth-2 | T cruzi growth-3 | NIH3T3 tox | 3T3 cytotox 2
COc1ccc2c3c([nH]c2c1)[C@@H](CO)N(C(=O)c1cccc(F)c1)CC31CCN(C(=O)CC2CC2)CC1 | -45 | 6 | · | · | · | · | ·
C[C@@H]1CN([C@H](C)CO)C(=O)c2cc(C#CCN(C)C)cnc2O[C@@H]1CN(C)Cc1ccc(C(=O)O)cc1 | -1 | 0 | 105* | -7 | 3 | -20 | -5
O=C(Nc1cc(Br)ccc1C(=O)NCc1cccc(O)c1)c1ccccc1 | · | -2 | · | · | · | · | ·
C[C@H](O)C#Cc1ccc2c(c1)O[C@H](CN(C)Cc1ccccc1)[C@@H](C)CN([C@@H](C)CO)S2(=O)=O | -45 | 1 | -64 | · | · | · | ·
C[C@@H]1CCCCO[C@@H](CN(C)S(=O)(=O)c2ccccc2)[C@H](C)CN([C@@H](C)CO)C(=O)c2cc(NC(=O)Nc3ccc(C(F)(F)F)cc3)ccc2O1 | -75 | -3 | 109* | 104* | 115* | 13 | 1
N#C[C@@H]1[C@H](c2ccc(C3=CCCC3)cc2)[C@H](CO)N1C(=O)C1CCC1 | -3 | -4 | 103* | 110* | 31 | -8 | 2
C[C@H](CO)N1C[C@H](C)[C@@H](CN(C)CC2CCCCC2)OCCCC[C@H](C)Oc2ccc(NC(=O)Nc3ccccc3)cc2C1=O | -60 | 2 | 93 | · | · | · | ·
C[C@H](O)C#Cc1ccc2c(c1)O[C@@H](CN(C)C(=O)CN(C)C)[C@@H](C)CN([C@H](C)CO)S2(=O)=O | 11 | 0 | -4 | · | · | · | ·
CO[C@H]1CN(C)C(=O)c2ccc(NC(=O)Nc3ccc(C(F)(F)F)cc3)cc2OC[C@@H](C)NC[C@@H]1C | -76 | · | 35 | · | · | · | ·
CC(C)CC#Cc1ccc2c(c1)O[C@@H](CN(C)Cc1ccccn1)[C@H](C)CN([C@H](C)CO)S2(=O)=O | -70 | 7 | 123* | 104* | 65 | 19 | 105*
Cc1noc(C)c1S(=O)(=O)Nc1ccc2c(c1)C(=O)N([C@H](C)CO)C[C@H](C)[C@@H](CN(C)S(=O)(=O)c1ccc(Cl)cc1)OCCCC[C@H](C)O2 | -42 | 8 | 77 | · | · | · | ·
C[C@H]1CN([C@@H](C)CO)C(=O)Cc2cc(NC(=O)c3ccncc3)ccc2O[C@H]1CN(C)Cc1ccc(Oc2ccccc2)cc1 | 13 | -16 | 97* | 98* | 48 | 33 | 104*
C[C@@H]1CN([C@H](C)CO)C(=O)c2cc(C#CCC3CCCC3)cnc2O[C@H]1CN(C)C(=O)CN(C)C | -75 | -2 | · | · | · | · | ·
C[C@@H]1CN([C@H](C)CO)C(=O)c2cc(-c3cccnc3)cnc2O[C@@H]1CN(C)Cc1ccc(Oc2ccccc2)cc1 | -12 | -2 | 37 | · | · | · | ·
N#C[C@@H]1[C@H](c2ccccc2)[C@H](CO)N1S(=O)(=O)c1ccc(F)cc1 | 41 | -14 | 33 | · | · | · | ·
Cc1ccc(S(=O)(=O)N(C)C[C@@H]2Oc3c(cccc3N(C)C)C(=O)N([C@H](C)CO)C[C@@H]2C)cc1 | 7 | 9 | 5 | · | · | · | ·
COc1ccc(NC(=O)N(C)C[C@@H]2Oc3cc(-c4ccc(C)cc4)ccc3S(=O)(=O)N([C@H](C)CO)C[C@@H]2C)cc1 | -90* | -2 | 123* | 105* | 85 | 47* | 25
CC(C)CC#Cc1cnc2c(c1)C(=O)N([C@@H](C)CO)C[C@H](C)[C@@H](CN(C)Cc1ccccc1F)O2 | -46 | -7 | 77 | · | · | · | ·
Cc1noc(C)c1S(=O)(=O)N(C)C[C@@H]1OCCCC[C@H](C)Oc2ccc(NS(=O)(=O)c3ccc(F)cc3)cc2C(=O)N([C@H](C)CO)C[C@@H]1C | -38 | -10 | 108* | 100* | 32 | -3 | 25
Cc1noc(C)c1NC(=O)N(C)C[C@H]1Oc2ccc(NC(=O)Nc3cccc4ccccc34)cc2CC(=O)N([C@H](C)CO)C[C@@H]1C | -17 | -3 | 13 | · | · | · | ·
C[C@@H]1CN([C@H](C)CO)C(=O)c2cc(NC(=O)Cc3ccccc3)ccc2O[C@H]1CN(C)Cc1ccc(Oc2ccccc2)cc1 | 64 | · | 15 | · | · | · | ·
C[C@@H]1CN([C@@H](C)CO)C(=O)c2c(c3ccccc3n2C)-c2ccccc2CO[C@@H]1CN(C)Cc1ccc(C(F)(F)F)cc1 | -67 | 10 | · | · | · | · | ·
C[C@H](CO)N1C[C@H](C)[C@H](CN(C)C(=O)CC2CC2)Oc2ncc(C#CCC3CCCC3)cc2C1=O | -8 | 15 | 95 | · | · | · | ·
COc1ccc(S(=O)(=O)N(C)C[C@@H]2OCCCC[C@@H](C)Oc3ccc(NC(=O)Nc4ccccc4)cc3C(=O)N([C@H](C)CO)C[C@@H]2C)cc1 | -71 | 3 | 10 | · | · | · | ·
O=C(Nc1cc(F)ccc1F)N1CCCCN2[C@@H](CO)[C@H](c3ccc(-c4cncnc4)cc3)[C@@H]2C1 | 6 | -4 | 98* | 69 | 18 | 24 | 11
SMILES | Pf Dd2 growth | C diff HTS | T cruzi growth-1 | T cruzi growth-2 | T cruzi growth-3 | NIH3T3 tox | 3T3 cytotox 2
O=C(C1CC1)N1CCCCN2[C@H](CO)[C@H](c3ccc(C#CC4(O)CCCC4)cc3)[C@H]2C1 | 26 | -4 | 30 | · | · | · | ·
COc1ccc2c3c([nH]c2c1)[C@@H](CO)N(Cc1ccc(F)cc1)CC31CN(C(=O)NC(C)C)C1 | -61 | 9 | · | · | · | · | ·
CN(C)C(=O)c1ccc(-c2ccc3c(c2)[C@@H]2[C@@H](CCN2Cc2ccc4c(c2)OCO4)[C@H](CO)N3)cc1 | -54 | 4 | 40 | · | · | · | ·
CO[C@@H]1CN(C)C(=O)c2cc(NC(=O)Nc3cc(Cl)cc(Cl)c3)ccc2OC[C@@H](C)NC[C@@H]1C | · | · | 24 | · | · | · | ·
C[C@H](CO)N1C[C@H](C)[C@@H](CN(C)S(=O)(=O)c2cn(C)cn2)Oc2ccc(NS(=O)(=O)c3ccc(Cl)cc3)cc2CC1=O | -16 | 0 | -4 | · | · | · | ·
CN(C)C(=O)C[C@@H]1CC[C@H]2[C@H](COc3ccc(NC(=O)NCc4ccccc4)cc3C(=O)N2C)O1 | 6 | 10 | -2 | · | · | · | ·
O=C(C1CC1)N1CC(=O)N2[C@H](C1)[C@H](c1ccc(C#CCc3ccccc3)cc1)[C@@H]2CO | -21 | -16 | · | · | · | · | ·
C[C@@H]1CN([C@@H](C)CO)S(=O)(=O)c2ccc(Br)cc2O[C@@H]1CN(C)C(=O)c1cnccn1 | 28 | 0 | 21 | · | · | · | ·
C[C@H](CO)N1C[C@H](C)[C@H](CN(C)Cc2ccc(C(=O)Nc3ccccc3N)cc2)Oc2ccc(NS(=O)(=O)c3cccs3)cc2C1=O | -85* | · | 115* | 104* | 90 | 14 | 49*
C[C@@H]1CCCCO[C@H](CN(C)Cc2ccc(C(F)(F)F)cc2)[C@@H](C)CN([C@H](C)CO)C(=O)c2cc(NS(=O)(=O)c3ccc(Cl)cc3)ccc2O1 | -9 | 14 | 111* | 105* | 15 | -4 | 104*
CCCNC(=O)N(C)C[C@H]1Oc2cc(C#Cc3cccc(F)c3)ccc2S(=O)(=O)N([C@H](C)CO)C[C@@H]1C | -53 | -5 | 114* | 94 | 57 | 25 | 60*
O=C(NC1CCCC1)N1CCCCN2[C@H](CO)[C@H](c3ccc(/C=C/c4ccccc4)cc3)[C@@H]2C1 | 29 | -26 | 114* | 95* | 100* | 16 | 103*
CCC(=O)N(C)C[C@@H]1Oc2cc(C#CCC(C)C)ccc2S(=O)(=O)N([C@@H](C)CO)C[C@H]1C | -13 | -12 | 51 | · | · | · | ·

Screening results deposited in PubChem by Broad Institute.
